Key:
Conditions in all cases: concentration: 1 μM, replicates: in singlicate; n = 1
[1] = tested on: CDKL3
[2] = tested on: CDKL5
[3] = tested on: CHEK1
[4] = tested on: CHEK2
[5] = tested on: CIT
[6] = tested on: CLK1
[7] = tested on: CLK2
[8] = tested on: CLK3
[9] = tested on: CLK4
[10] = tested on: CSF1R-autoinhibited
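Note: KINOMEscan kinase panel screen.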

SMILES	%Inh [1] [%]	%Inh [2] [%]	%Inh [3] [%]	%Inh [4] [%]	%Inh [5] [%]	%Inh [6] [%]	%Inh [7] [%]	%Inh [8] [%]	%Inh [9] [%]	%Inh [10] [%]
COC(=O)c1c(-c2ccccc2)c2cc(C)ccc2c(=O)n1Cc1ccccc1	0	0	0	0	0	0	0	0	0	0
Nc1ncnc2c1ncn2-c1cccc(F)c1 [SKF-97560]	0	21	17	0	6	22	0	0	0	19
COc1ccc(-c2cc3c(C)nc(N)nc3n([C@H]3CC[C@H](O)CC3)c2=O)cn1	0	0	0	13	0	0	0	0	0	6
CCC(=O)c1c(-c2ccccc2)c2cc(Cl)ccc2c(=O)n1Cc1cc(S(C)(=O)=O)n(CC(F)F)n1	2	8	13	0	0	8	0	0	0	0
COc1cc2ncn(-c3cc(OCc4ccc(S(C)(=O)=O)cc4)c(C(N)=O)s3)c2cc1OC [GW869979]	0	15	18	0	29	17	1	0	0	5
CCc1nc(-c2cccc(C)c2)c(-c2ccncc2)s1	7	0	0	16	72	13	6	0	0	0
Cc1ccc(-c2ccc3c(ccc4sc5c(c43)NC[C@@H](C)N=C5N(C)C)n2)cn1	0	0	0	1	0	0	0	0	0	14
COc1cc2nccc(Nc3ccc(OCc4ccc(NC(C)=O)cc4)cc3)c2cc1OC.Cl [GW440135]	20	0	0	0	0	8	0	10	0	25
Nc1n[nH]c2nnc(-c3ccccc3)c(-c3ccccc3)c12 [GW554060]	0	0	24	0	26	23	65	0	12	34
COc1cc(Nc2nccc(N3CCC(NC(=O)C(C)c4ccc(Cl)cc4)C3)n2)cc(OC)c1OC (centres unmarked) [GSK1379757]	0	0	0	8	9	22	0	43	18	0
Nc1nc(-c2ccccc2F)c(-c2ccnc3ccccc23)s1 [GW560459]	0	0	0	14	30	12	0	8	7	24
CN1C(=O)C(Nc2ccccc2)=C(c2ccccc2)C1=O [SB-300079]	19	0	0	0	4	0	18	0	0	0
COc1cc(Nc2ccnc3ccc(C(F)(F)F)cc23)cc(OC)c1OC [GW577382]	8	0	0	0	11	25	0	0	14	14
O=C1NC(=O)C(c2ccccc2)=C1Nc1cccc(O)c1 [SB-390534]	0	0	0	16	0	40	21	19	10	0
COc1cc2ncn(-c3cc(OCc4ccncc4Br)c(C(N)=O)s3)c2cc1OC [GW854278]	0	0	0	10	3	10	38	0	0	0
CN(C)c1cc(-c2ccc3c(N)n[nH]c3c2)nc(N)n1 [GSK2219329]	0	0	0	0	23	45	12	0	51	0

SMILES	%Inh [1] [%]	%Inh [2] [%]	%Inh [3] [%]	%Inh [4] [%]	%Inh [5] [%]	%Inh [6] [%]	%Inh [7] [%]	%Inh [8] [%]	%Inh [9] [%]	%Inh [10] [%]
COc1cc2ncn(-c3cc(OCCCc4ccccc4)c(C(N)=O)s3)c2cc1OC [GSK205189]	0	2	0	0	10	19	0	0	9	0
Nc1n[nH]c2ncc(-c3ccccc3)cc12 [SB-517081]	0	0	12	0	29	21	0	0	66	0
CCn1c(-c2ccoc2)nc2cnccc21 [SB-733887]	0	0	17	24	19	26	0	0	3	15
COc1cc(Nc2nccc(N3CCC(NC(=O)C4COc5ccccc5O4)C3)n2)cc(OC)c1OC (centres unmarked) [GSK1379761]	0	0	0	29	33	3	0	0	0	58
OCCCNc1nccc(-c2c(-c3cccc(C(F)(F)F)c3)nn3cc(C(F)(F)F)ccc23)n1 [GW630813]	0	11	0	1	0	9	0	0	16	32
CCCNC(=O)Nc1ccc(Oc2ncnc3ccn(C)c23)cc1	18	7	0	0	1	0	0	0	4	7
COC(=O)c1c(-c2ccccc2)c2cc(Br)ccc2c(=O)n1Cc1ccc(NC(=O)CCC(=O)O)cc1	12	6	0	25	33	0	0	0	17	0
CCCC(=O)Nc1n[nH]c2ncc(-c3cccc4ccccc34)cc12 [SB-642057]	0	3	0	0	1	30	0	0	8	0
COc1ccc(-c2cc3c(C)nc(N)nc3n([C@H]3CC[C@H](OCCO)CC3)c2=O)cn1	29	0	0	12	0	0	0	0	0	12
Cc1nnc(-c2ccc3ncn(-c4ccc(S(C)=O)cc4)c3c2)o1 (centres unmarked)	2	0	1	0	35	46	10	0	40	7
Fc1cccc(CSc2nnc(-c3ccc4c(c3)CCO4)o2)c1	0	16	0	3	0	73	20	0	78	5
Cl.NS(=O)(=O)c1cccc(Nc2cc(-c3ccc(F)cc3)n[nH]2)c1 [GW824645]	1	0	0	0	2	0	0	0	0	0
Cn1c(=O)c(F)c(Nc2ccc(I)cc2F)c2c(=O)n(OC[C@H](O)CO)cnc21	7	0	0	0	17	7	16	17	0	0
O=C(Nc1n[nH]c2cc(-c3ccccc3F)ccc12)C1CC1 [SB-733371]	14	0	0	13	7	2	0	14	0	0
CN1C(=O)C(Nc2cc(Cl)c(O)c(Cl)c2)=C(c2ccc(Cl)cc2)C1=O [SB-404321]	0	0	0	0	38	22	0	0	0	0
Cc1nc(N(C)[C@H]2CN(C(=O)CC#N)CC[C@H]2C)c2cc[nH]c2n1	0	6	48	0	0	13	15	0	0	0

Source: publication PMC5540273 (PLoS ONE, 2017)
